From PubChem BioAssay (Tox21)
Results filed as inconclusive are left out. Unmarked numbers belong to inactive results. Active and inactive are the calls of the source. Calls follow the shape of the dose curve; as a rule, active = well fitted activation curve with a large enough effect in the signal ratio in the repeat runs (not every such curve was filed as active); inconclusive = weak or mixed curves, or effect the other way; inactive = no such curve, though single readings can be large or run the other way; the % refers to the signal ratio.

Experiment: qHTS assay for small molecule agonists of the antioxidant response element (ARE) signaling pathway (AID 743202)
Settings: HepG2 ARE-bla reporter, beta-lactamase FRET, 16 h; series mostly up to 73.3 µM; activation: at the top concentration
Description: U.S. Tox21 Program National Center for Advancing Translational Sciences [NCATS] NIH Chemical Genomics Center [NCGC] U.S. Environmental Protection Agency [EPA] National Institutes of Environmental Health Sciences [NIEHS] National Toxicology Program [NTP] U.S. Food and Drug Administration [FDA] Tox21 Assay Overview: Oxidative stress has been implicated in the pathogenesis of a variety of diseases ranging from cancer to neurodegeneration. The antioxidant response element (ARE) signaling pathway plays an important role in the amelioration of oxidative stress. The CellSensor ARE-bla HepG2 cell line (Invitrogen) can be used for analyzing the Nrf2/antioxidant response signaling pathway. Nrf2 (NF-E2-related factor 2) and Nrf1 are transcription factors that bind to AREs and activate these genes. The CellSensor ARE-bla Hep G2 cell line contains a beta-lactamase reporter gene under control of the Antioxidant Response Element (ARE) stably integrated into HepG2 cells. The activation of the report gene under culture conditions can be detected by fluorescence intensity. This cell line has been used to screen the Tox21 10K compound library to identify agonists that induce oxidative stress.
Tox21 Assay Protocol Summary: The ARE-bla cells were dispensed at 2,000 cells/5 ul/well in 1536-well black wall/clear bottom plates using a Multidrop dispenser. After the assay plates were incubated at a 37 C/5% CO2 incubator for 5 hours, 23 nL of compounds dissolved in DMSO, positive controls or DMSO only was transferred to the assay plate by a pin tool. The plates were incubated at 37 C for 16 hours. After 1 uL of LiveBLAzer B/G FRET substrate was added using a Flying Reagent Dispenser, the plates were incubated at room temperature for 2 hours, and fluorescence intensity was measured by an Envision plate reader.
% is scaled to controls: 0 for no effect and ±100 for the full control effect; potency is read from the fitted curve at half-maximal effect.

SMILES	activation	Potency
CCOC(=O)CCN(SN(C)C(=O)Oc1cccc2c1OC(C)(C)C2)C(C)C	0.644%	–
O=C(CCCCl)c1ccc(F)cc1	-4.41%	–
O=C(Cl)c1ccccc1F	-8.93%	–
CCCCCCC[CH2][Sn]([Cl])([Cl])[CH2]CCCCCCC	–	0.863 µM (active)
CC[N+]1(CC)CCC(OC(=O)C(O)(c2ccccc2)c2ccccc2)C1 (stereo not given)	-7.32%	–
COC(=O)C(C)N(C(=O)c1ccco1)c1c(C)cccc1C (stereo not given)	9.95%	–
CC(Cl)CCl (stereo not given)	-11.1%	–
C=Cc1cccc(CCl)c1	–	55.9 µM (active)
C=CC(=C)C	-6.3%	–
CNN	4.13% [at 94.8 µM]	–
CC(=O)[O-].CC(=O)[O-].O.O.O.[Pb+2]	–	2.73 µM (active)
CN(C)CCc1c[nH]c2ccccc12	-5.98% [at 94.8 µM]	–
CN1C2CCC(C)(C)C1CC(OC(=O)C(O)(c1cccs1)c1cccs1)C2 (stereo not given)	-10.2%	–
CC(C)N(C(=O)SC/C(Cl)=C/Cl)C(C)C	-4.64% [at 94.8 µM]	–
CN/C(=N\[N+](=O)[O-])NCc1cnc(Cl)s1	-0.422%	–
c1csc(-c2ccc(-c3cccs3)s2)c1	–	2.73 µM (active)
CCN(CC)Cc1nccn1-c1ccc([N+](=O)[O-])cc1C(=O)c1ccccc1Cl	–	21.1 µM (active)
CC(Cc1ccc(O)cc1)NCC(O)c1cc(O)cc(O)c1 (stereo not given)	-13.7%	–
CCCCON=O	2.69% [at 94.8 µM]	–
CC(=O)[O-].CC(=O)[O-].CC(=O)[O-].[Sb+3]	-8.79% [at 8.36 µM]	–

SMILES	activation	Potency
Cc1cc(C2CC2)nc(Nc2ccccc2)n1	–	27.3 µM (active)
COC(=O)N(OC)c1ccccc1COc1ccn(-c2ccc(Cl)cc2)n1	–	0.433 µM (active)
C[C@]12Cc3cn[nH]c3C[C@@H]1CC[C@@H]1[C@@H]2CC[C@@]2(C)[C@H]1CC[C@]2(C)O	–	26.6 µM (active)
CCCCCON=O	-7.8% [at 94.8 µM]	–
Clc1c(Cl)c(Cl)c(Cl)c(Cl)c1Cl	-2.23% [at 8.36 µM]	–
CN1[C@@H]2CC[C@H]1CC(O)C2 (stereo not given in full)	9.79% [at 94.8 µM]	–
O=P(Cl)(Cl)Cl	-3.3% [at 94.8 µM]	–
Cc1cc2c3c(c1)C(c1ccccc1)=N[C@@H](NC(=O)c1ccncc1)C(=O)N3CC2	0.476%	–
CCCCN(CCCC)C(=S)S	16.9%	–
Cc1ccc2cc3c(ccc4ccccc43)c3c2c1CC3	–	1.22 µM (active)
O=Cc1ccccc1	-12.2% [at 94.8 µM]	–
O=C1C[C@@H]2OCC=C3CN4CC[C@]56c7ccccc7N1[C@H]5[C@H]2[C@H]3C[C@H]46	-2.86%	–
N#Cc1ccc(N(CC(N)=O)CC(F)(F)F)cc1C(F)(F)F	0.892%	–
Brc1ccc(Oc2ccc(Br)cc2Br)c(Br)c1	3.15%	–
CC#C[C@]1(O)CC[C@H]2[C@@H]3C[C@H](C)C4=CC(=O)CC[C@]4(C)[C@H]3CC[C@@]21C	–	23.7 µM (active)
OCC(Br)CBr (stereo not given)	-2.39% [at 94.8 µM]	–
ClSC(Cl)(Cl)Cl	-10.1%	–
C#CC1(O)CCCCC1	0.363%	–
CC(C)=CCN1CC[C@@]2(C)c3cc(O)ccc3C[C@@H]1[C@@H]2C	-7.84%	–
C=CCBr	-12.9% [at 94.8 µM]	–
